Measured values from PubChem BioAssay (Tox21).
Inconclusive results are not listed. Active and inactive are the calls of the source. Unless noted, calls follow the shape of the full dose curve. Square brackets hold non-standard residues; d marks the D form. Peptide text beside a SMILES is read from it. * marks the point of attachment. Sta = CC(C)C[C@H](N)[C@@H](O)CC(=O)O; Isovaleryl = CC(C)CC(=O)*

Tests used:
[1] = Nuclear factor erythroid 2-related factor 2/antioxidant responsive element (Nrf2/ARE) small molecule agonists: qHTS cell viability counter screen in human keratinocytes (AID 1919968; active = well fitted curve in the direction sought with a large enough effect in the repeat runs; an effect the other way counts as inactive or inconclusive; also: nearly all actives have a fitted effect of over 55% in size; also: potency is read from the fitted curve at half-maximal effect)
Method in brief: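 CellTiter-Fluor fluorescence, read 1 h after reagent, gave viability in the same wells as the ARE-luciferase assay. KeratinoSens cells (1,500/well) had 23 h compound exposure at 37 C/5% CO2 following 5 h plating.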

[2] = target: KiSS-1 receptor (Homo sapiens) (UniProt Q969F8); assay: Human kisspeptin (KISS1R) small molecule agonists, calcium flux assay in KISS1R-HEK293 cells (AID 1920064; active = well fitted curve in the direction sought with a large enough effect in the repeat runs; an effect the other way counts as inactive or inconclusive)
Sequence of KiSS-1 receptor (Homo sapiens) (Q969F8 whole entry, looked up): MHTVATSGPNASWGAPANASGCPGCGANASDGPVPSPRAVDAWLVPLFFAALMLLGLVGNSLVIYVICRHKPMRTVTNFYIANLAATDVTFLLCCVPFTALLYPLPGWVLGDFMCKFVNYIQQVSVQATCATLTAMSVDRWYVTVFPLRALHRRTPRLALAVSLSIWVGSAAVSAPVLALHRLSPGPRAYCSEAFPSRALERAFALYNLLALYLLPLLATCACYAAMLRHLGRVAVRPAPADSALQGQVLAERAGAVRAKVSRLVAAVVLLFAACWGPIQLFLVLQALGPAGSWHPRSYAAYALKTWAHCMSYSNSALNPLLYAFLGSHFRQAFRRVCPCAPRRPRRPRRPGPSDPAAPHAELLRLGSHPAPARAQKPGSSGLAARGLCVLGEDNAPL
Method in brief: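 Agonist mode: intracellular calcium rise tracked at 1 s intervals over 3 min (480/540 nm) immediately after compound addition to dye-loaded KISS1R-HEK293 stable cells. Each compound tested at 15 concentrations in triplicate.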

[3] = p53 small molecule agonists, cell-based qHTS assay with human liver microsomes (AID 1963577);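 also: p53 response element beta-lactamase reporter cells with liver microsomes plus NADPH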
Method in brief: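 Metabolically competent format: test substances, human liver microsomes and NADPH (both 0.5 mg/mL final) incubated with p53RE-bla cells 16 h at 37 C. Beta-lactamase reporter signal then quantified by fluorescence.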

[4] = p53 small molecule agonists, cell-based qHTS assay with human liver microsomes: qHTS cell viability counter screen (AID 1963579); also: nearly all actives have a fitted effect of over 45% in size; also: potency is read from the fitted curve at half-maximal effect
Method in brief: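 Tox21 library compounds, delivered from DMSO stocks, were tested on p53RE-bla cells together with 0.5 mg/mL human liver microsomes and 0.5 mg/mL NADPH (final) over 16 h at 37 C; CellTiter-Glo luminescence served as the cytotoxicity measure.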

[5] = p53 small molecule agonists, cell-based qHTS assay with rat liver microsomes: qHTS cell viability counter screen (AID 1963580); also: nearly all actives have a fitted effect of over 45% in size; also: potency is read from the fitted curve at half-maximal effect
Method in brief: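 Cytotoxicity counter screen: intracellular ATP measured by CellTiter-Glo luminescence in the same wells as the beta-lactamase reporter read, on HCT-116 p53RE-bla cells exposed 16 h at 37 C to compounds with rat liver microsomes and NADPH, each 0.5 mg/mL final.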

[6] = p53 small molecule agonists, cell-based qHTS assay: qHTS cell viability counter screen (AID 1963581); also: nearly all actives have a fitted effect of over 45% in size; also: potency is read from the fitted curve at half-maximal effect
Method in brief: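 Counter screen read by CellTiter-Glo luminescence (ATP content, 30 min at room temperature), run in the same wells as the beta-lactamase reporter read. HCT-116 p53RE-bla cells saw compounds for 16 h at 37 C.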

[7] = p53 small molecule agonists, cell-based qHTS assay (AID 1963582; active = well fitted activation curve with a large enough effect in the signal ratio in the repeat runs, not every such curve was filed as active; the % refers to the signal ratio; also: potency is read from the fitted curve at half-maximal effect)
Method in brief: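 Read-out is beta-lactamase FRET fluorescence after 2 h at room temperature with LiveBLAzer B/G substrate. p53 response element-bla cells were treated 16 h at 37 C with compounds in DMSO, added 5 h after seeding.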

[8] = target: 5-hydroxytryptamine receptor 2A (Homo sapiens) (UniProt P28223); assay: 5-hydroxytryptamine receptor 2A (HTR2A) small molecule antagonists, cell-based qHTS assay (AID 1963586); also: nearly all actives have a fitted effect of over 45% in size
Sequence of 5-hydroxytryptamine receptor 2A (Homo sapiens) (P28223 whole entry, looked up): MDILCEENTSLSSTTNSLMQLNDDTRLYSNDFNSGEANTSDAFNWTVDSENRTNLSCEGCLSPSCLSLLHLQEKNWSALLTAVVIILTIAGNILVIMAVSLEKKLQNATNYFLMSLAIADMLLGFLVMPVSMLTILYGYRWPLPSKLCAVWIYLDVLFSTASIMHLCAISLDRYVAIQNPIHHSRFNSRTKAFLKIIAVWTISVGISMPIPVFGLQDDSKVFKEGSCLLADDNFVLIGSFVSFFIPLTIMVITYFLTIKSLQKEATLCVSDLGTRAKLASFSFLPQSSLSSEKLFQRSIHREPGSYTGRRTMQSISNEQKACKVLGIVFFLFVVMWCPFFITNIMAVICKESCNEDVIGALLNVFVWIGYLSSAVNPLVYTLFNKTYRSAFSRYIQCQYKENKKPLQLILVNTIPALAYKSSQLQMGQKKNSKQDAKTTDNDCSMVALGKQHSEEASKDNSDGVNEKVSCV
Method in brief: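 CHO cells stably expressing human HTR2A were plated for 18 h at 37 C, then loaded with calcium dye for 1 h. Compounds were preincubated 5 min at room temperature before DOI (4 nM solution) was added. Kinetic fluorescence was read for 3 min.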

[9] = target: 5-hydroxytryptamine receptor 2A (Homo sapiens) (UniProt P28223); assay: 5-hydroxytryptamine receptor 2A (HTR2A) small molecule agonists, cell-based qHTS assay (AID 1963587); also: nearly all actives have a fitted effect of over 30% in size
Method in brief: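 CHO cells stably expressing human HTR2A, plated 18 h, loaded with calcium dye 1 h at 37 C. Agonist mode: compounds added and intracellular calcium fluorescence recorded kinetically for 2 min at 1 sec intervals.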

[10] = target: Muscarinic acetylcholine receptor M1 (Homo sapiens) (UniProt P11229); assay: Cholinergic receptor muscarinic 1 (CHRM1) small molecule antagonists, cell-based qHTS assay (AID 1963588); also: nearly all actives have a fitted effect of over 40% in size
Sequence of Muscarinic acetylcholine receptor M1 (Homo sapiens) (P11229 whole entry, looked up): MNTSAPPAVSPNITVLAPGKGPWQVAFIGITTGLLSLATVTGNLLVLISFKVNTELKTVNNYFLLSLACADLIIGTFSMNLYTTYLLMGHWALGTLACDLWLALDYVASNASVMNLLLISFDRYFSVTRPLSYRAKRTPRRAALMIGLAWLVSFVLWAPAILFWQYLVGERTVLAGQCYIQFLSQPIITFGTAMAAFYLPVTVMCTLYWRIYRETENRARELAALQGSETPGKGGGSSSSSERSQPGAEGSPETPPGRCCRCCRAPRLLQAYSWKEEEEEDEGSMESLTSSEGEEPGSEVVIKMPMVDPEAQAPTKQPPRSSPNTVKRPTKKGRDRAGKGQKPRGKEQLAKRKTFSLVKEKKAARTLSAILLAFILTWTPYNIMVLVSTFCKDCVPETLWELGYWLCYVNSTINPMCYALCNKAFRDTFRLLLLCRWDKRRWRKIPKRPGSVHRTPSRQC
Method in brief: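 Compounds were tested at 15 concentrations in three independent runs. Dye-loaded CHRM1-CHO cells were exposed 5 min at room temperature before stimulation by acetylcholine added at 50nM. Intracellular calcium was read kinetically on FDSS for 3 min.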

[11] = target: Muscarinic acetylcholine receptor M1 (Homo sapiens) (UniProt P11229); assay: Cholinergic receptor muscarinic 1 (CHRM1) small molecule agonists, cell-based qHTS assay (AID 1963589); also: nearly all actives have a fitted effect of over 35% in size
Method in brief: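 Agonist-mode calcium-flux screen: compounds at 15 concentrations, three independent runs, were pin-transferred onto dye-loaded human CHRM1-CHO cells. Fluorescence was then recorded kinetically every second over minutes.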

[12] = cAMP Responsive Elements (CRE) small molecule agonists, cell-based qHTS assay (AID 1963590)
Method in brief: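 Agonist mode: compound added to CRE-bla HEK 293T cells (2,000/well, 18 h after plating) for 3 h at 37 C/5% CO2. Reporter activity detected via FRET beta-lactamase substrate, 2 h room-temperature loading.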

[13] = target: Beta-2 adrenergic receptor (Homo sapiens) (UniProt P07550); assay: Adrenergic beta2 receptor (ADRB2) small molecule antagonists, cell-based qHTS assay (AID 1963592); also: series mostly up to about 92 µM; nearly all actives have a fitted effect of over 50% in size
Sequence of Beta-2 adrenergic receptor (Homo sapiens) (P07550 whole entry, looked up): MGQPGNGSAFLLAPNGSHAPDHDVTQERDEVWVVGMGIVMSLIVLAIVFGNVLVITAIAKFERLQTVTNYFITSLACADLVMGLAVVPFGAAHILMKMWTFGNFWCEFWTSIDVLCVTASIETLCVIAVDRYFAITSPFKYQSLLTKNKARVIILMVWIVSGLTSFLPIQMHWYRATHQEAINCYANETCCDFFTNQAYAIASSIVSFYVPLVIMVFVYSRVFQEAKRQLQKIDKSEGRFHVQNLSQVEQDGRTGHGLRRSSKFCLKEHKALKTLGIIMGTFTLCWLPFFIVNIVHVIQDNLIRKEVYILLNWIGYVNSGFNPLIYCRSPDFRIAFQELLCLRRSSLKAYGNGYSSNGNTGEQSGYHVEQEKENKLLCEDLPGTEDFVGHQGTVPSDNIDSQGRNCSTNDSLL
Method in brief: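 Assay format: CHO-ADRB2 cells, 18-20hr seeding at 37C/5% CO2, then compound plus 1nM isoproterenol agonist mix for 0.5hr RT. Homogeneous time-resolved fluorescence cAMP detection after 1hr, expressed as 665/615 nm ratio.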

[14] = target: D(2) dopamine receptor (Homo sapiens) (UniProt P14416); assay: Dopamine D2 receptor (DRD2) small molecule agonists, cell-based qHTS assay (AID 1963594); also: nearly all actives have a fitted effect of over 35% in size
Sequence of D(2) dopamine receptor (Homo sapiens) (P14416 whole entry, looked up): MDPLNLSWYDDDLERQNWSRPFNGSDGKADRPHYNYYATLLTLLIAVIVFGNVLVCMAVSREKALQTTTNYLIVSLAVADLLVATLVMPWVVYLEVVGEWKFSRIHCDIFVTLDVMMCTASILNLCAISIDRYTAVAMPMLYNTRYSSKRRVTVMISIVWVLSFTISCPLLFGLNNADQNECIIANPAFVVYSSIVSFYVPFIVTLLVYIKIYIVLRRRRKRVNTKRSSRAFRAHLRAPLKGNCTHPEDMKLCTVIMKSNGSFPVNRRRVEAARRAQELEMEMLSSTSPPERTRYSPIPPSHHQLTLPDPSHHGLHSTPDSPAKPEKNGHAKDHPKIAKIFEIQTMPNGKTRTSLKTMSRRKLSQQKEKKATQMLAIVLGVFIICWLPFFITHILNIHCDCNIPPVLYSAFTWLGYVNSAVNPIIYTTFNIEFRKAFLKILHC
Method in brief: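 HEK293 cells stably expressing human DRD2, pre-treated with PDE inhibitor Ro20-1724 (0.1 mM final) and compound 10 min at room temperature, then stimulated with NKH477 (200nM […]) for 30 min. cAMP read by HTRF (665/620 nm).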

[15] = target: D(2) dopamine receptor (Homo sapiens) (UniProt P14416); assay: Dopamine D2 receptor (DRD2) small molecule antagonists, cell-based qHTS assay (AID 1963595; active = well fitted inhibition curve with a large enough effect in the signal ratio in the repeat runs, with a control signal flat; the % refers to the signal ratio)
Method in brief: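 Antagonism was scored as restored cAMP in HEK293-DRD2 cells. These cells were stimulated with 200 nM NKH477 and 12 nM quinpirole for 30 min at room temperature, in the presence of 0.1 mM Ro20-1724.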

[16] = G protein-coupled receptor (GPCR) small molecule agonists, calcium flux assay: HEK293 wild type cell line counter screen (AID 1920065)
Method in brief: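 Calcium flux counter screen: compound added in agonist mode at 15 concentrations in triplicate to dye-loaded parental HEK293 cells. Fluorescence (480/540) read kinetically for 3 min; ATP served as positive control.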

[17] = cAMP Responsive Elements (CRE) small molecule antagonists, cell-based qHTS assay (AID 1963591; active = well fitted inhibition curve with a large enough effect in the signal ratio in the repeat runs, not every such curve was filed as active; the % refers to the signal ratio)
Method in brief: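 Antagonist mode: compounds are added alongside the adenylyl cyclase activator NKH477 (0.25 uM final) to CRE-bla HEK293T cells for 3 h. LiveBLAzer FRET substrate, 2 h at room temperature, reports bla expression.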

[18] = p53 small molecule agonists, cell-based qHTS assay with rat liver microsomes (AID 1963578)
Method in brief: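 Each plate received p53RE-bla cells, then compound, then rat liver microsomes and NADPH (both 0.5 mg/mL final). Plates were held 16 h at 37 C, and beta-lactamase activity was detected with LiveBLAzer over 2 h.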

[19] = target: Beta-2 adrenergic receptor (Homo sapiens) (UniProt P07550); assay: Adrenergic beta2 receptor (ADRB2) small molecule agonists, cell-based qHTS assay (AID 1963593);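 also: CHO cells stably overexpressing human ADRB2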
Method in brief: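 CHO cells stably over-expressing ADRB2 were plated overnight at 37C, then dosed with compounds plus a stimulation mix containing 100uM IBMX and 25uM Ro-20-1724 for 0.5hr at room temperature. cAMP was measured by HTRF competition, 1hr.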

Measured: Potency

CS(=O)(=O)c1ccc(-c2cn3ccccc3n2)cc1
active: [4] 17800 nM
not listed: [16] | [17] | [18] | [19]
inactive: all other assays above

Cc1ccc(Cl)c(OCC(O)CNC(C)(C)C)c1 (centres undefined)
not listed: [4] | [6] | [8] | [13] | [18] | [19]
inactive: all other assays above

C=CCCCC
not listed: [3] | [6] | [7] | [8] | [14] | [19]
inactive: all other assays above

CC(C)C[C@H](NC(=O)[C@H](CCc1ccccc1)NC(=O)CN1CCOCC1)C(=O)N[C@@H](Cc1ccccc1)C(=O)N[C@@H](CC(C)C)C(=O)[C@@]1(C)CO1
active: [1] 298 nM | [5] 4460 nM | [6] 630 nM | [7] 112 nM
not listed: [3] | [4] | [12] | [17]
inactive: all other assays above

COc1ccc([C@@H]2Sc3ccccc3N(CCN(C)C)C(=O)[C@@H]2OC(C)=O)cc1
not listed: [4] | [8] | [9] | [10] | [11] | [17]
inactive: all other assays above

CCCCCC(C)N (centres undefined)
not listed: [2] | [13] | [19]
inactive: all other assays above

O=C(Nc1cccc2c(=O)cc(-c3nn[nH]n3)oc12)c1ccc(OCCCCc2ccccc2)cc1
not listed: [6] | [11] | [12] | [16] | [17] | [19]
inactive: all other assays above

CC(C)CC(=O)N[C@H](C(=O)N[C@H](C(=O)N[C@@H](CC(C)C)[C@@H](O)CC(=O)N[C@@H](C)C(=O)N[C@@H](CC(C)C)[C@@H](O)CC(=O)O)C(C)C)C(C)C (Isovaleryl-VV[Sta]A[Sta]-OH)
not listed: [4] | [8] | [9] | [10] | [11] | [12] | [19]
inactive: all other assays above

CCC(=O)O[C@]1(C(=O)SCF)[C@H](C)C[C@H]2[C@@H]3C[C@H](F)C4=CC(=O)C=C[C@]4(C)[C@@]3(F)[C@@H](O)C[C@@]21C
not listed: [4] | [7] | [12] | [14] | [19]
inactive: all other assays above
